From PubChem
VACV Venus inh: vaccinia inhibition (Venus reporter); AID 720580; Potency, µM (titrated, usually from 36.5 µM), inactives show at the top dose activity change, negative = inhibition, usual class: inhibitors; Vaccinia virus Venus reporter expression, fluorescence; hit rate 0.46% among 330,000; calls by dose curve; tested in A549 cells; note: potency is the fitted concentration of half-maximal effect; nearly all actives have a fitted effect of over 30% in size
FMDV antiviral: foot and mouth disease virus antiviral activity. hit rate 1.2% among 410,000. FMDV antiviral cell-based qHTS. Potency, µM (doses to about 57.9 µM), for the others: at the highest dose activity change, negative = inhibition, usual class: inhibitors; calls by dose curve; tested in HEK293T cells; note: read-out not given here; potency is the fitted concentration of half-maximal effect; nearly all actives have a fitted effect of over 45% in size
HCMV inh: human cytomegalovirus inhibition. hit rate 4.5% among 410,000. activity change, negative = inhibition, % at 57.5 µM. HFF cells, HCMV-luciferase reporter, 72 h; active compounds read low. AID 1259415; in the data active = activity change below about -60%; inconclusive = no clear call, values can overlap the other calls; inactive = above about -39%
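Steps: HFFs plated, 16 h 37C; compounds added; HCMV-luciferase added to MOI 1 PFU/cell; 72 h 37C; OneGlo reagent, 5 min room temperature; luminescence read, normalized to controls.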
LASV entry inh: inhibitors of Lassa virus binding or cell entry | hit rate 1.2% among 300,000 | Lassa virus pseudotype entry inhibition, cell reporter | Potency, µM (top dose mostly 37.9 µM), inactives show at the highest dose activity change, negative = inhibition, hits mostly inhibitors; calls by dose curve; tested in HEK293 cells; note: potency is the fitted concentration of half-maximal effect; nearly all actives have a fitted effect of over 50% in size
VACV mCherry inh: vaccinia inhibition (mCherry reporter). Vaccinia virus mCherry reporter infection, fluorescence. Potency, µM (series often up to 36.5 µM), for inactives: top-dose activity change, negative = inhibition, most hits filed as inhibitors. hit rate 0.63% among 310,000; calls by dose curve; tested in A549 cells; note: potency is the fitted concentration of half-maximal effect; nearly all actives have a fitted effect of over 35% in size
Marburg entry inh: Marburg virus entry inhibition; Marburg virus pseudotyped entry inhibition, cell reporter; Potency, µM (titrated, usually from 37.8 µM), for the others: top-dose activity change, negative = inhibition, hits mostly inhibitors; hit rate 1.8% among 300,000; AID 540276; calls by dose curve; tested in HEK293 cells; note: potency is the fitted concentration of half-maximal effect
* hit, by the source's call; i = inactive; ? = inconclusive; . = no result given; [ ] = dose if it differs, or a comment. This is a sample that favours compounds with a hit; in the whole collection about 6.5% have one here. % is set by controls: 0 for no effect and ±100 for the full control effect.

SMILES	VACV Venus inh	FMDV antiviral	HCMV inh	LASV entry inh	VACV mCherry inh	Marburg entry inh
COc1cc(CNc2ccc(N3CCCC3)cc2)ccc1OCc1ccccc1	2%	-27%	-2	-27%	-13%	?
CCOC(=O)c1ccc(NC(=O)Cc2ccc(-n3c(CC)nc4cccnc43)cc2)cc1	-6%	-16%	0	2%[46.1 µM]	-16%	.
Cc1cnc([N+](=O)[O-])n1CCOC(=O)NC(=O)c1ccc(C(F)(F)F)cc1	4%	-9%	39	-1%	4%	-1%[46.1 µM]
CN(C)c1ccc(/C=C2\c3ccccc3-c3ccc(N(C)C)cc32)cc1	-4%	.	.	.	-13%	.
CCOc1ccc(NC(=O)CN(C)C(=O)c2ccccc2CCc2ccccc2)cc1OCC	-23%	-23%	-19	-5%	-21%	-26%[46.1 µM]
CN(C)c1ccc(CC2CCc3ccccc32)cc1 (stereo unspecified)	-23%	.	.	.	-9%	.
S=C(c1ccc(-c2ccccc2)cc1)N1CCOCC1	-6%	3%	-83*	-2%[46.1 µM]	-1%	?
Cc1cccc(Cn2nnc3c(=O)[nH]c(C4CCCN(C(=O)c5ccc(C(C)(C)C)cc5)C4)nc32)c1 (stereo unspecified)	-6%	?	-70*	-15%[46.1 µM]	-19%	?
O=C(OCc1ccccn1)c1ccc(COc2ccc3ccccc3c2)o1	.	5%	0	.	.	.
CCc1ccc(C(=O)NNc2ccccc2F)cc1	-3%	66%	?	?	?	4.5µM*
CN(C)c1ccc(C=c2c3cc(O)ccc3n3c2cc(-c2ccccc2)[n+]3C)cc1	132%	-21%	-101*	?	107%	?
COc1ccc(C(=O)Nc2ccc3nc(SCC(=O)N(C)c4ccccc4)sc3c2)cc1	?	35µM*	-74*	?	-18%	?
CC(=O)c1c(C)[nH]c(C(=O)NCc2ccc(Cl)cc2)c1C	-24%	6%	5	.	-12%	.
Brc1ccc2ncnc(Nc3cccc4ccccc34)c2c1	-29%	.	-66*	?	-22%	?
CC1(Cc2ccccc2OC(F)(F)F)C(=O)Nc2ccc(OC(F)(F)F)cc21 (stereo unspecified)	-21%	?	-76*	.	-3%	.
Cc1ccccc1N1CCN(C2CCCN(C(=O)c3ccccn3)C2)CC1 (stereo unspecified)	-13%	7%	-1	?	-19%	?
C=CCSc1ncc(CO)n1Cc1ccccc1	-15%	12%	?	11%[46.1 µM]	0%	0%[46.1 µM]
Cc1ccc(NC(=O)c2cc(-c3cc(F)ccc3OCC3CCCO3)n[nH]2)cc1NS(C)(=O)=O (stereo unspecified)	-17%	-20%	-3	.	i	.
CC(C)C[C@H]1CNC(=S)N1CC1CCCN1C[C@H](CC(C)C)N1C[C@H](CC(C)C)N(CC2CCCCCC2)C1=S (stereo partly specified)	-11%	?	-10	.	i	.
COc1ccc(Cl)c2sc(N(CCN(C)C)C(=O)C3=COCCO3)nc12	-13%	-19%	-22	18%	-23%	?
CC(C)(C)OC(=O)N1CCc2nc3ccccc3c(N)c2C1=O	.	.	-10	.	.	.
COc1ccc(NC(=O)c2c(-c3ccccc3Cl)noc2C)c(OC)c1	-6%	-1%	-34	?	i	15µM*
COc1ccc(O[C@H]2C=C[C@@H](c3ccccc3)O[C@H]2CON=C2[C@H]3CCn4c(=O)n(-c5ccccc5)c(=O)n4[C@@H]3[C@H](O)[C@@H]3O[C@H]23)cc1	.	.	.	.	.	5%[14.2 µM]
CC1(C)C[C@H]2C=C(C=O)[C@]3(C=O)C[C@]3(C)[C@H]2C1	?	25µM*	9	3.7µM*	?	?
C=CCOc1ccccc1CN(C(=O)CCl)c1ccc2c(c1)OCO2	-13%	?	-99*	-19%	i	?
SMILES	VACV Venus inh	FMDV antiviral	HCMV inh	LASV entry inh	VACV mCherry inh	Marburg entry inh
CCC(=O)N1CC(=O)N2[C@H](C1)[C@@H](c1ccc(Br)cc1)[C@@H]2CO	.	.	18	.	.	.
Cc1ccc(-c2cn(CCC(=O)O)c(=O)cn2)cc1	.	.	-9	.	.	.
CNC(=O)/C(C#N)=C/c1c(N2CCN(C)CC2)nc2c(C)cccn2c1=O	.	-8%	16	.	.	.
Cc1ccc(C(=O)c2cn(Cc3cc(C)ccc3C)c3nc(C)ccc3c2=O)cc1	-18%	-29%	-5	?	-6%	7.1µM*
Cc1c(C(=O)NC2CCCCC2)sc2ncnc(NCCN(C)C)c12	-19%	-19%	.	.	i	.
COc1ccc(-c2cc3nc(C)n(N)c(=O)c3s2)cc1	.	7.9µM*	-38	.	.	.
O=C(Nc1cc(Sc2ccccn2)cc([N+](=O)[O-])c1)c1ccc(Cl)cc1	10µM*	28µM*	-18	?	.	?
O=C(N/N=C/c1sc(=O)n(Cc2ccc(Br)cc2)c1Cl)c1ccco1	-21%	-21%	-92*	?	-18%	?
Cc1nc2cc(NS(=O)(=O)c3c(C)c(C)cc(C)c3C)ccc2s1	?	-22%	-82*	-7%	?	-27%
O=C(Nc1ccc(N2CCN(C(=O)c3ccc(Cl)cc3)CC2)cc1)c1ccc([N+](=O)[O-])o1	?	?	-96*	-29%[46.1 µM]	-21%	?
COc1ccc(-[n+]2c(-c3ccccc3)cc(-c3ccc(C)cc3)cc2-c2ccccc2)cc1	?	?	-94*	?	?	?
O=C(N/N=C/c1cc([N+](=O)[O-])ccc1O)c1c[nH]c2ccccc12	-3%	-17%	2	.	?	.
O=C(N/N=C/c1ccc(OC(F)F)cc1OC(F)F)c1ccc(Br)cc1	.	15%	-38	0%	.	7%
Cc1cc(C(F)(F)F)c(C#N)c(SCC(=O)Nc2nc3ccccc3s2)n1	22%	?	-60*	?	-7%	4.5µM*
CN(C)CCCN(Cc1ccccc1)C(=S)Nc1ccc(SC(F)F)cc1	.	-4%	?	.	.	.
OCC1OC(n2ccc3c(NO)ncnc32)C(O)C1O (stereo unspecified)	1.1µM*	?	-98*	?	?	0.32µM*
COc1ccc(NC(=O)c2ccc(Cl)nc2)cc1S(=O)(=O)N1CCOCC1	.	-19%	119	.	.	.
CC(c1nnc(Sc2nnnn2-c2ccccc2)n1-c1ccc(F)cc1)N(C)C (stereo unspecified)	?	-28%	?	5%	13µM*	5%
Cc1ccc(N(CC(=O)NC2CCCCC2)C(=O)c2ccc(C)s2)cc1	-3%	.	-63*	13%	-5%	?
COc1ccc(-c2c/c(=N\c3nc(-c4ccccc4)c(C)s3)c3ccccc3o2)cc1O	?	?	-96*	?	.	?
Nc1cc(-c2cccc(F)c2)nn1S(=O)(=O)c1cccc2nsnc12	?	-2%	-101*	.	i	.
COc1ccc(C2CC(=O)c3c([nH]c(C(=O)OC4CCCCCC4)c3C)C2)cc1OC (stereo unspecified)	-16%	-6%	-15	21%[46.1 µM]	-19%	-6%[46.1 µM]
Brc1ccc(-c2nnc3c4ccccc4nc(N4CCOCC4)n23)cc1	-3%	-10%	-22	24%	0%	18%
